# NS1 inh = inhibitors of influenza NS1 protein function; AID 2326; hit rate 0.4% among 270,000; Potency, µM (top dose mostly 46.1 µM); calls by dose curve; note: actives are rising curves; nearly all actives have a fitted effect of over 50% in size
#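 A cell-based growth assay was used: compounds that relieve NS1-induced slow growth of budding yeast raise OD600. Assay medium was yeast nitrogen base with ammonium sulphate and -URA supplement, pH 6.0, with 2% galactose.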
# Cruzain inh Det = cruzain (T. cruzi) inhibition with detergent; purified cruzain, Z-FR-AMC fluorescence, 0.01% Triton; Potency, µM, hits mostly inhibitors; hit rate 0.43% among 200,000; note: nearly all actives have a fitted effect of over 40% in size
#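 Read-out: AMC fluorescence (360 nm excitation, 450 nm emission), four reads over 2 min, first-to-third difference used. Conditions: cruzain 1.5 nM, Z-FR-AMC 2 uM, pH 5.5 acetate, 5 mM DTT, 0.01% Triton X-100.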
# Cruzain noTriton = blocks cruzain activity in detergent-free assay. P25779. purified cruzain, Z-FR-AMC fluorescence, no detergent. Potency, µM, most hits filed as inhibitors. hit rate 2.3% among 200,000. AID 1476; note: nearly all actives have a fitted effect of over 40% in size
#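 Purified cruzain at 1.5 nM, pre-incubated 15 min with compound at room temperature in 100 mM sodium acetate pH 5.5, 5 mM DTT, 0.00005% Triton X-100. Reaction started with 2 uM Z-FR-AMC; AMC fluorescence increase over 60 s gives rate.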
# Papain inh = papain (Carica papaya) inhibition counter-screen | shares compounds with Cruzain inh Det | purified papain, Z-FR-AMC fluorescence cleavage | Potency, µM, most hits filed as inhibitors | hit rate 41% among 410 | AID 2161; note: nearly all actives have a fitted effect of over 35% in size
# Target sequence (P00784 whole entry, looked up): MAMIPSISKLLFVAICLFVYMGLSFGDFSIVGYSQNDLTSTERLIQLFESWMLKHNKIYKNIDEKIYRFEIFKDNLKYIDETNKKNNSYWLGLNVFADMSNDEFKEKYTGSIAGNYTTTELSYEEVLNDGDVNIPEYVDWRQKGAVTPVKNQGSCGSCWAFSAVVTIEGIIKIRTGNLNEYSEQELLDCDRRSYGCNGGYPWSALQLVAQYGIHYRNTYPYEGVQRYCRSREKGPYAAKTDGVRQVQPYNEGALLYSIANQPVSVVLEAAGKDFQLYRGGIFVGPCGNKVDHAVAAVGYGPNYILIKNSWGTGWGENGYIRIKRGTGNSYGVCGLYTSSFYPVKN
# Numbers stand for hits; . = inactive; ? = inconclusive; / = not tested or not shown. The sample as a whole holds a higher share of hits than the screen did. Unless noted, calls come from the whole dose curve; as a rule, active = well fitted curve in the direction sought with a large enough effect; inconclusive = small, poorly fitted or top-dose-only effect, or another doubt; inactive = no such curve, though single readings can be large; an effect the other way counts as inactive or inconclusive.
SMILES,NS1 inh,Cruzain inh Det,Cruzain noTriton,Papain inh
Cc1ccc(OCCOc2cccc(C=C3C(=O)NC(=O)NC3=O)c2)cc1,.,/,/,/
CCOCCCNC(=O)c1c[nH]c2cc(OC)ccc2c1=O,.,/,/,/
COCCN1C(=O)c2cc(C(=O)Nc3ccc(C)c(F)c3)ccc2C1Nc1ccc(C)c(F)c1 (stereo unspecified),.,.,.,/
C/C(=N\NC(=O)c1ccc(Cn2cc([N+](=O)[O-])cn2)o1)c1cccc(NC(=O)c2cccnc2)c1,.,.,.,/
O=C(c1oc2ccccc2c1N1CCCCC1)N1CCCCC1,.,.,.,/
CCc1nc(NCC(C)C)c(C#N)c2c1COC(C)(C)C2,.,.,.,/
Cc1ccc(S(=O)(=O)c2c(C)nn(C(C)(C)C)c2OC(=O)c2cccs2)cc1,.,.,.,/
COc1ccc(CN2CCCC(C(=O)N3CCc4ccccc4C3)C2)cc1OC (stereo unspecified),.,/,/,/
Cc1csc(N/N=C/c2ccc(O)c([N+](=O)[O-])c2)n1,.,7.1µM,7.9µM,.
CCC(C)NC(=O)c1ccc2nc(-c3ccco3)c(-c3ccco3)nc2c1 (stereo unspecified),/,/,/,16µM
COc1ccc(Cl)cc1NC(=O)Cn1c(=O)oc2cc(S(=O)(=O)N3CCCCCC3)ccc21,/,.,.,/
Cn1nc(-c2ccc(Cl)cc2)nc2c(=O)n(C)c(=O)nc1-2,.,1.6µM,1.6µM,.
Cc1nn(-c2ccccc2)c(N2CCCC2)c1/C=N/NC(=O)c1cc(-c2cccnc2)nc2ccccc12,.,.,.,/
Cc1cc(C)c2c(=O)n(CC(=O)N3CCC(N4CCCCC4)CC3)sc2n1,.,.,.,/
CC(C)c1ccc(NC(=O)C(NS(=O)(=O)c2ccc3c(c2)CCC(=O)N3)c2ccccc2)cc1 (stereo unspecified),/,.,.,/
CCN(c1ccccc1)c1nc(N)nc(C#N)n1,/,/,/,11µM
Cc1c(C(=O)NCc2cccc(Cl)c2)sc2nc3n(c(=O)c12)CCCC3,/,.,.,/
COc1cccc(C(=O)Nc2ccc(NC(=O)Cc3ccccc3)cc2)c1,.,/,/,/
Cc1cc(OCC(=O)Nc2ccc(N3CCCC3)cc2)cc(C)c1Cl,.,?,4µM,.
O=C(c1ccccc1)c1cc2cc(Cl)ccc2[nH]1,.,/,/,/
Cc1ccc(CNc2nc(-c3ccco3)nn2S(=O)(=O)c2ccc3ccccc3c2)cc1,/,.,?,/
CCOc1ccc(NC(=O)c2ccc3[nH]c(C)c(C)c3c2)cc1,/,.,.,/
CN1CCN(c2ncc3ncc(=O)n(-c4ccccc4)c3n2)CC1,/,?,20µM,14µM
O=C(Nc1ccc2oc(=O)ccc2c1)c1cc2ccccc2o1,.,.,.,/
O=C(CCNS(=O)(=O)c1cccc2nsnc12)NCCc1ccccc1,.,.,.,/
SMILES,NS1 inh,Cruzain inh Det,Cruzain noTriton,Papain inh
CCOc1ccc2[nH]c3c(NCCO)ncnc3c2c1,.,/,/,/
CCCCNC(=O)Cn1c(SCc2cccc(F)c2)nc2ccncc21,/,/,/,.
COc1ccc2[nH]c(=O)c(NC(N)=S)nc2c1,.,2.2µM,1.3µM,.
CCNc1nc(C#N)nc(N2CCCCC2)n1,/,/,/,2.5µM
C=C(C)C(=O)OC1(C(F)(F)F)Oc2cc(C)ccc2NC1=O (stereo unspecified),.,6.3µM,7.9µM,28µM
O=C(COc1ccccc1)NCC(c1ccc(Cl)cc1)N1CCOCC1 (stereo unspecified),/,.,.,/
O=C(NCc1ccco1)c1ccc2nc3sc4c(c3c(=O)n2c1)CCCC4,.,10µM,.,25µM
CS(=O)(=O)N1CCN(C(=O)c2ccc(Br)s2)CC1,.,.,.,/
CC(C)(C)c1ccc(C(=O)NC(Cc2c[nH]c3ccccc23)C(=O)OCC(=O)c2ccccc2)cc1 (stereo unspecified),/,.,?,/
O=C(COC(=O)C1CC(=O)N(c2ccccc2)C1)c1ccccc1 (stereo unspecified),.,.,.,/
N#CC1=C(N)Nc2nc3ccccc3n2C1c1ccc(F)cc1 (stereo unspecified),.,.,?,/
Clc1ccc(-c2nn3c(-c4cc(-c5ccccc5)n[nH]4)nnc3s2)cc1,/,/,/,.
Cc1cccc2cc(COC(=O)c3ccco3)c(=O)[nH]c12,.,.,.,/
CC(=O)n1cc(/C=N/NC(=O)c2ccccc2O)c2ccccc21,.,/,/,/
OCCN(CCO)c1ccc(C(c2ccccc2Cl)c2ccc(N(CCO)CCO)cc2Cl)c(Cl)c1,?,.,?,.
CCC(C)NC(=O)c1ccc2nc(Cc3ccccc3)oc2c1 (stereo unspecified),/,.,.,/
Cc1ccc(NC(=O)c2cc3c(s2)CCC3)cc1S(=O)(=O)N1CCOCC1,.,.,.,/
COc1cc(-c2nn3c(-c4cc(-c5ccccc5)n[nH]4)nnc3s2)cc(OC)c1OC,/,/,/,.
N#Cc1c(-c2ccccc2)cc(C2CC2)nc1SCC(=O)c1cccs1,.,.,?,/
O=C(c1ccccc1)c1ccc(OCCO)cc1,.,/,/,/
Cc1ccc(OCCn2c(CCNC(=O)C3CCCCC3)nc3ccccc32)cc1,/,1.3µM,.,.
CCOC(=O)c1[nH]c(C)c(C(=O)OCC(=O)N2CCc3ccccc32)c1C,.,.,.,/
